From PubChem BioAssay (Tox21)
Inconclusive results are not listed. Active and inactive are the calls of the source. The call rests on the fitted dose curve.

Tests used:
[1] = biological target: Acetylcholinesterase (Homo sapiens) (UniProt P22303); test: Acetylcholinesterase (AChE) small molecule antagonists: colormetric cell-based qHTS assay (AID 1347395); further: nearly all actives have a fitted effect of over 30% in size
Procedure, shortened: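 Homogeneous whole-cell format. SH-SY5Y cells seeded overnight, dosed with compound (30 min, 37 C, 5% CO2), then given DTNB/acetylthiocholine cocktail for 90 min at 37 C; colorimetric signal.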

[2] = biological target: Acetylcholinesterase (Homo sapiens) (UniProt P22303); test: Acetylcholinesterase (AChE) small molecule antagonists: enzyme-based qHTS assay (AID 1347397); settings: Potency: AChE enzyme activity inhibition; outcome: AChE enzyme activity inhibition; further: nearly all actives have a fitted effect of over 55% in size
Procedure, shortened: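 In this quantitative HTS, compounds from the Tox21 10K collection were preincubated 30 min at ambient temperature with recombinant human AChE dispensed at 50 mU/mL. Hydrolysis of acetylthiocholine was then followed for 10 min by DTNB colour development.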

[3] = biological target: Acetylcholinesterase (Homo sapiens) (UniProt P22303); test: Acetylcholinesterase (AChE) small molecule antagonists: fluorescence cell-based qHTS assay (AID 1347398); settings: Potency: AChE activity; outcome: AChE activity; further: nearly all actives have a fitted effect of over 50% in size
Procedure, shortened: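 Cells (SH-SY5Y) attached overnight, were dosed with compound or DMSO vehicle for 30 min at 37 C, and then incubated 40 min at room temperature with acetylthiocholine and Thiolite Green; green fluorescence indexed AChE activity.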

[4] = biological target: Acetylcholinesterase (Homo sapiens) (UniProt P22303); test: Acetylcholinesterase (AChE) small molecule antagonists: enzyme-based qHTS assay with human liver microsomes (AID 1347399); settings: Potency: qHTS inhibition; outcome: qHTS inhibition; further: nearly all actives have a fitted effect of over 60% in size
Procedure, shortened: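 Recombinant human AChE (50 mU/mL in the enzyme mix) and human liver microsomes (0.25 mg/mL final) were preincubated with compound and NADPH (0.25 mg/mL final) for 30 min at 37 C. Acetylthiocholine/DTNB was then added; thiocholine was read colorimetrically after 10 min at room temperature.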
On the % scale 0 is the no-effect control and ±100 the full control effect.

Chain of Acetylcholinesterase (Homo sapiens) (P22303 whole entry, looked up): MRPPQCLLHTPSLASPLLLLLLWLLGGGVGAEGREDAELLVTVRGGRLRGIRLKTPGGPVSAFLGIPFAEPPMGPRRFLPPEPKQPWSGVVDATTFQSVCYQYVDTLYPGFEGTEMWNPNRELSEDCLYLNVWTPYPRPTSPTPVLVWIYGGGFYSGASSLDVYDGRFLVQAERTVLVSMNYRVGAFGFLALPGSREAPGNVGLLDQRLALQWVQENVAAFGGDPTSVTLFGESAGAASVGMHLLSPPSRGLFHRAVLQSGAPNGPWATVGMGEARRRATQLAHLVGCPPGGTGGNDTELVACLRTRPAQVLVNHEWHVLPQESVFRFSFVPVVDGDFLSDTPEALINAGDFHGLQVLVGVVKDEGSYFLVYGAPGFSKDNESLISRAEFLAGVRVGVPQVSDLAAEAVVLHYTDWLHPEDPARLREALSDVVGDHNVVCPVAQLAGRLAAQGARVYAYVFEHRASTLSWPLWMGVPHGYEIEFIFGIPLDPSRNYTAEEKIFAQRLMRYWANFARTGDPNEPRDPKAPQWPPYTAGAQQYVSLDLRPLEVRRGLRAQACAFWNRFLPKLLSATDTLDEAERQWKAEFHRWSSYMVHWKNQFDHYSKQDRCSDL

CCCCOC(=O)C(C)CC (stereo unspecified)
inactive: Potency [1] | Potency [2] | Potency [3] | Potency [4]

Cc1c[nH]c(=S)[nH]c1=O
inactive: Potency [1] | Potency [2] | Potency [3] | Potency [4]

C[C@H](CCC(=O)O)[C@H]1CC[C@H]2[C@@H]3C(=O)C[C@@H]4CC(=O)CC[C@]4(C)[C@H]3CC(=O)[C@]12C
inactive: Potency [1] | Potency [2] | Potency [3] | Potency [4]

Nc1ccnc(=O)[nH]1
inactive: Potency [1] | Potency [2] | Potency [3] | Potency [4]

O=CCCc1ccccc1
inactive: Potency [1] | Potency [2] | Potency [3] | Potency [4]

CCC(C)C(=O)OC (stereo unspecified)
inactive: Potency [1] | Potency [2] | Potency [3] | Potency [4]

CC(=O)OC(C)C[N+](C)(C)C (stereo unspecified)
inactive: Potency [1] | Potency [2] | Potency [3] | Potency [4]

CCOc1ccccc1OCC
inactive: Potency [1] | Potency [2] | Potency [3] | Potency [4]

O=C1OC(=O)c2cc(Oc3ccc4c(c3)C(=O)OC4=O)ccc21
inactive: Potency [1] | Potency [2] | Potency [3] | Potency [4]

Cc1nnc(SCC2=C(C(=O)O)N3C(=O)[C@@H](NC(=O)Cn4cnnn4)[C@H]3SC2)s1
inactive: Potency [1] | Potency [2] | Potency [3] | Potency [4]

CCN(CC)c1cccc(C)c1
inactive: Potency [1] | Potency [2] | Potency [3] | Potency [4]

C=CC(C)C#N (stereo unspecified)
inactive: Potency [1] | Potency [2] | Potency [3] | Potency [4]

O=Cc1ccc(F)cc1
inactive: Potency [1] | Potency [2] | Potency [3] | Potency [4]

CC(C)CC(O)CC(C)C
inactive: Potency [1] | Potency [2] | Potency [3] | Potency [4]

COc1ccc2cccc(CCNC(C)=O)c2c1
inactive: Potency [1] | Potency [2] | Potency [3] | Potency [4]

CC(C)(C)c1cc(C=O)cc(C(C)(C)C)c1O
inactive: Potency [1] | Potency [2] | Potency [3] | Potency [4]

C=CC(=C)CC/C=C(\C)CCC=C(C)C
inactive: activity, negative = inhibition [1] -2.99% [at 23.6 µM] | activity change, negative = inhibition [2] 0.554% [at 23.6 µM] | activity change, negative = inhibition [3] -5.88% [at 23.8 µM] | activity change, negative = inhibition [4] -0.162% [at 23.6 µM]

CCC(=O)C(=O)CC
inactive: Potency [1] | Potency [2] | Potency [3] | Potency [4]

CCc1cc(S(=O)(=O)O)c2cc(C(C)C)cccc1-2
inactive: Potency [1] | Potency [2] | Potency [3] | Potency [4]

C=COCCCC
inactive: Potency [1] | Potency [2] | Potency [3] | Potency [4]

C=CC(C)(O)CC/C=C(\C)CCC=C(C)C (stereo unspecified)
inactive: Potency [1] | Potency [2] | Potency [3] | Potency [4]

CCOC(=O)C(=O)OCC
inactive: Potency [1] | Potency [2] | Potency [3] | Potency [4]

CCCCC(CC)(CO)CO
inactive: Potency [1] | Potency [2] | Potency [3] | Potency [4]

C=C(C)[C@H]1CC=C(C)CC1
inactive: Potency [1] | Potency [2] | Potency [3] | Potency [4]

CCc1ccc(O)c(OC)c1
inactive: Potency [1] | Potency [2] | Potency [3] | Potency [4]

CC1(C)O[C@@H]2C[C@H]3[C@@H]4CCC5=CC(=O)CC[C@]5(C)[C@@]4(F)[C@@H](O)C[C@]3(C)[C@]2(C(=O)CCl)O1
inactive: Potency [1] | Potency [2] | Potency [3] | Potency [4]

COc1cccc(OC)c1C(=O)O
inactive: Potency [1] | Potency [2] | Potency [3] | Potency [4]

CCC1(CO)COCOC1
inactive: Potency [1] | Potency [2] | Potency [3] | Potency [4]

CC(C)=CCCC(C)O (stereo unspecified)
inactive: Potency [1] | Potency [2] | Potency [3] | Potency [4]

CC(C)C(C)C
inactive: Potency [1] | Potency [2] | Potency [3] | Potency [4]

O=C(CC(=O)C(F)(F)F)c1ccccc1
inactive: Potency [1] | Potency [2] | Potency [3] | Potency [4]

C=C(C)CCO
inactive: Potency [1] | Potency [2] | Potency [3] | Potency [4]

COc1cc(C(=O)OCCCN2CCCN(CCCOC(=O)c3cc(OC)c(OC)c(OC)c3)CC2)cc(OC)c1OC
inactive: Potency [1] | Potency [2] | Potency [3] | Potency [4]

Oc1c(Br)cc(Br)c2cccnc12
inactive: Potency [1] | Potency [2] | Potency [3] | Potency [4]

Cn1cc(C(=O)[C@@H]2CCc3nc[nH]c3C2)c2ccccc21
inactive: Potency [1] | Potency [2] | Potency [3] | Potency [4]

CC1c2ccccc2CN1NC(=O)c1ccc(Cl)c(S(N)(=O)=O)c1 (stereo unspecified)
inactive: Potency [1] | Potency [2] | Potency [3] | Potency [4]

C[C@@]12CCC[C@H]1[C@@H]1CC[C@H]3C[C@@H](O)CC[C@]3(C)[C@H]1CC2
inactive: Potency [1] | Potency [2] | Potency [3] | Potency [4]

CC(=O)OCC(=O)[C@@]1(O)CC[C@H]2[C@@H]3CCC4=CC(=O)C=C[C@]4(C)[C@@]3(F)[C@@H](O)C[C@@]21C
inactive: Potency [1] | Potency [2] | Potency [3] | Potency [4]

COC(=O)CC(C)=O
inactive: Potency [1] | Potency [2] | Potency [3] | Potency [4]
